Screen size: about 39,000 compounds; about 3,300 (8.5%) were called active. Many of the other results were omitted from the sample, so actives are more common in it than they were.
Each compound was assayed on HepG2 (assay: cytotoxicity call (relative viability < 0.9)). Details: 10 µM.

Compound	cytotoxicity call
COc1ccc(S(=O)(=O)N(C)C[C@H]2Oc3ccc(NC(=O)CCC(F)(F)F)cc3CC(=O)N([C@H](C)CO)C[C@@H]2C)cc1	inactive
Cn1c(=O)c2c(nc(N3CCCCC3)n2CCN)n(C)c1=O	inactive
C[C@@H]1CCCCO[C@H](CN(C)Cc2ccc3c(c2)OCO3)[C@H](C)CN([C@@H](C)CO)C(=O)c2cc(NS(=O)(=O)c3ccccc3)ccc2O1	active
O=C(Nc1cccc2cccnc12)[C@@H]1[C@H](c2cccc(Br)c2)CC(=O)N1C(=O)OCc1ccccc1	inactive
C[C@@H]1CCCCO[C@H](CN(C)C(=O)Nc2ccc(F)cc2)[C@@H](C)CN([C@H](C)CO)C(=O)c2cc(NC(=O)C3CCCCC3)ccc2O1	inactive
C[C@@H]1CCCCO[C@H](CN(C)C(=O)Nc2cccc3ccccc23)[C@@H](C)CN([C@@H](C)CO)C(=O)c2cc(N(C)C)ccc2O1	inactive
C[C@@H]1CN([C@@H](C)CO)C(=O)c2c(c3ccccc3n2C)-c2ccccc2CO[C@H]1CN(C)C(=O)Nc1cccc(Cl)c1Cl	inactive
COc1ccc(S(=O)(=O)N(C)C[C@H]2OCCCC[C@H](C)Oc3ccc(NC(=O)c4ccccc4)cc3C(=O)N([C@H](C)CO)C[C@@H]2C)cc1	inactive
Cc1ccc(S(=O)(=O)N(C)C[C@@H]2Oc3ccc(NS(C)(=O)=O)cc3C(=O)N([C@H](C)CO)C[C@@H]2C)cc1	inactive
COc1cccc(S(=O)(=O)N(C)C[C@H]2Oc3ncc(-c4cccc(C(=O)N(C)C)c4)cc3C(=O)N([C@H](C)CO)C[C@@H]2C)c1	inactive
c1ccc(-c2cccs2)nc1	inactive
C[C@H](CO)N1C[C@H](C)[C@H](CN(C)C(=O)Cc2ccccn2)Oc2cc(C#Cc3ccccc3)ccc2S1(=O)=O	inactive
O=C(Nc1cc(C(=O)Nc2ccc(S(=O)(=O)O)cc2S(=O)(=O)O)cc(C(=O)Nc2ccc(S(=O)(=O)O)cc2S(=O)(=O)O)c1)Nc1cc(C(=O)Nc2ccc(S(=O)(=O)O)cc2S(=O)(=O)O)cc(C(=O)Nc2ccc(S(=O)(=O)O)cc2S(=O)(=O)O)c1	inactive
C[C@@H]1CN([C@@H](C)CO)C(=O)c2cc(NS(=O)(=O)c3cccs3)ccc2O[C@@H]1CN(C)C(=O)Nc1cccc2ccccc12	inactive
CC(C)(C)C1CCC(OC[C@@H](O)CN2CCC(CN3C(=O)c4cccc5cccc(c45)C3=O)CC2)CC1 (some centres not stated)	active
C[C@@H]1CN([C@H](C)CO)C(=O)c2cc(NC(=O)Nc3cccc4ccccc34)ccc2O[C@H]1CN(C)C(=O)Nc1cccc2ccccc12	inactive
C[C@@H]1CCCCO[C@H](CN(C)CC2CCCCC2)[C@H](C)CN([C@@H](C)CO)C(=O)c2cc(NC(=O)Cc3ccccc3)ccc2O1	inactive
O=C(CN1CCOC1=O)N1CCC2(CCC(=O)N(CCCn3ccnc3)C2)CC1	inactive
C[C@H](CO)N1C[C@H](C)[C@@H](CN(C)S(=O)(=O)c2ccccc2F)Oc2ncc(C#Cc3ccccc3)cc2C1=O	inactive
C[C@H]1CN([C@@H](C)CO)C(=O)c2cc(NS(=O)(=O)c3ccccc3)ccc2O[C@@H]1CN(C)Cc1ccc(-c2ccccc2)cc1	inactive
COCC(=O)Nc1ccc2c(c1)C(=O)N(C)C[C@@H](OC)[C@H](C)CN(C(=O)Nc1ccccc1F)[C@H](C)CO2	inactive

Compound	cytotoxicity call
C[C@@H]1CCCCO[C@H](CN(C)S(=O)(=O)c2ccc(Cl)cc2)[C@H](C)CN([C@H](C)CO)C(=O)c2cc(NS(=O)(=O)c3ccc(F)cc3)ccc2O1	inactive
CN(C)CCCNC(=O)C[C@@H]1CC[C@@H]2[C@H](COC[C@H](O)CN2S(=O)(=O)c2ccccc2)O1	inactive
C[C@H]1CN([C@@H](C)CO)C(=O)Cc2cc(NC(=O)Nc3ccc(F)cc3)ccc2O[C@H]1CN(C)CC1CCCCC1	active
C=CC[C@@H](CC(=O)N(CCO)Cc1ccccc1)C(=O)NC[C@@H](OC(=O)[C@@H](CC=C)Cc1ccc(F)cc1)c1ccccc1	inactive
C[C@@H]1CN([C@H](C)CO)S(=O)(=O)c2ccc(-c3ccc(F)cc3)cc2O[C@@H]1CN(C)C(=O)C1CCOCC1	inactive
C[C@H]1CN([C@@H](C)CO)C(=O)CCCn2nncc2CO[C@H]1CN(C)Cc1ccc2c(c1)OCCN2C	inactive
COc1cccc(NC(=O)N(C)C[C@@H]2Oc3cc(C#Cc4ccncc4)ccc3S(=O)(=O)N([C@@H](C)CO)C[C@H]2C)c1	active
COc1ccc(NC(=O)Nc2ccc3c(c2)[C@@H]2C[C@H](CC(=O)N4CCN(C)CC4)O[C@H](CO)[C@@H]2O3)cc1	inactive
C[C@H]1CN([C@@H](C)CO)C(=O)c2cccc(NC(=O)Nc3cccc4ccccc34)c2O[C@H]1CN(C)Cc1ccc(-c2ccccc2)cc1	inactive
C[C@@H]1CCCCO[C@@H](CN(C)S(=O)(=O)c2ccc(F)cc2)[C@H](C)CN([C@H](C)CO)C(=O)c2cc(NC(=O)NC3CCCCC3)ccc2O1	active
C[C@@H]1CN([C@@H](C)CO)C(=O)Cc2cc(NS(=O)(=O)c3ccc(Cl)cc3)ccc2O[C@@H]1CN(C)Cc1ccc(-c2ccccc2)cc1	inactive
C[C@H](CO)N1C[C@H](C)[C@H](CN(C)C(=O)Nc2ccccc2)Oc2ccc(NC(=O)CCN3CCOCC3)cc2C1=O	inactive
Cc1noc(C)c1NC(=O)N[C@@H]1C=C[C@@H](CC(=O)N2CCN(C)CC2)O[C@@H]1CO	inactive
CCCCOc1cc(C(=O)NCCN(CC)CC)c2ccccc2n1.Cl	inactive
C[C@@H]1CCCCO[C@@H](CN(C)Cc2ccc(C(F)(F)F)cc2)[C@@H](C)CN([C@@H](C)CO)C(=O)c2cc(NC(=O)Cc3ccccc3)ccc2O1	active
C[C@@H]1CCCCO[C@@H](CN(C)C(=O)Nc2ccc3c(c2)OCO3)[C@@H](C)CN([C@H](C)CO)C(=O)c2cc(NC(=O)Nc3ccccc3)ccc2O1	inactive
C[C@H]1CN([C@@H](C)CO)C(=O)Cc2cc(NS(=O)(=O)c3cccs3)ccc2O[C@@H]1CN(C)Cc1ccc(Cl)c(Cl)c1	inactive
C[C@H](CO)N1C[C@H](C)[C@H](CN(C)S(=O)(=O)c2ccc(-c3ccccc3)cc2)OCc2cn(nn2)CCCC1=O	inactive
CO[C@@H]1CN(C)C(=O)c2ccc(NC(=O)C3CC3)cc2OC[C@H](C)N(C(=O)C2CCOCC2)C[C@@H]1C	inactive
O=C(NCc1nc2ccccc2[nH]1)C1=C[C@@H](c2ccc(Br)cc2)C[C@@H](OCc2ccc(CO)cc2)O1	active
CC(C)NC(=O)N(C)C[C@@H]1Oc2c(NC(=O)NC3CCCCC3)cccc2C(=O)N([C@H](C)CO)C[C@H]1C	inactive

Compound	cytotoxicity call
COc1ccc(CNC(=O)C[C@@H]2C[C@@H]3c4cc(NC(=O)NC5CCCC5)ccc4O[C@@H]3[C@H](CO)O2)cc1	inactive
CC(C)=CCC/C(C)=C/CC1=C(C)C(=O)c2ccccc2C1=O	inactive
C[C@@H]1CCCCO[C@@H](CN(C)Cc2ccc(C(F)(F)F)cc2)[C@@H](C)CN([C@H](C)CO)C(=O)c2cc(NC(=O)Nc3ccccc3)ccc2O1	inactive
COCCOC(=O)N1C(=O)[C@@]2(c3cc(C#Cc4ccc(OC)cc4)ccc31)[C@H](c1ccccc1OCCO)N1[C@H](c3ccccc3)[C@H](c3ccccc3)OC(=O)[C@H]1[C@@H]2C(=O)NC[C@H](O)c1ccccc1	inactive
CCOC(=O)C1=C(C)NC(C)=C(C(=O)OC)C1c1cccc(Cl)c1Cl (configuration not stated)	inactive
C[C@H](CO)N1C[C@H](C)[C@@H](CN(C)S(=O)(=O)c2ccc(Cl)cc2)OCCCC[C@H](C)Oc2ccc(NC(=O)c3ccncc3)cc2C1=O	inactive
COc1ccc(CN(C)C[C@H]2OCCCC[C@@H](C)Oc3ccc(NS(=O)(=O)c4c(C)noc4C)cc3C(=O)N([C@H](C)CO)C[C@H]2C)cc1	inactive
C[C@@H]1CCCCO[C@H](CN(C)Cc2ccc(C(F)(F)F)cc2)[C@H](C)CN([C@H](C)CO)C(=O)c2cc(NC(=O)Cc3ccccc3)ccc2O1	active
O=C1O[C@H](c2ccccc2)[C@H](c2ccccc2)N2[C@H]1[C@@H](C(=O)O)[C@]1(C(=O)Nc3ccc(C#CC4=CCCCC4)cc31)[C@H]2c1ccccc1OCCO	active
C=CCC[C@H](Cc1ccc(F)cc1)C(=O)OC[C@@H](Cc1c[nH]c2ccccc12)NC(=O)[C@H](CC=C)CC(=O)N[C@@H](CO)Cc1ccccc1	active
C[C@@H]1CCCCO[C@@H](CN(C)C(=O)C2CCCCC2)[C@H](C)CN([C@@H](C)CO)C(=O)c2cc(NS(=O)(=O)c3ccc(F)cc3)ccc2O1	inactive
C[C@@H]1CN([C@@H](C)CO)C(=O)Cc2cc(NS(=O)(=O)c3cn(C)cn3)ccc2O[C@@H]1CN(C)S(=O)(=O)c1ccc(Cl)cc1	inactive
COc1ccc([C@@H]([C@H](Cc2ccccc2)OC(C)=O)N2C[C@@H](CC(=O)N(C)C)[C@@H]3C(=NO[C@H]3c3ccccc3)[C@@H]2Cc2ccccc2)cc1	inactive
CC1(C)[C@@H](O[C@H]2O[C@H](C(=O)O)[C@@H](O)[C@H](O)[C@H]2O[C@@H]2O[C@H](C(=O)O)[C@@H](O)[C@H](O)[C@H]2O)CC[C@]2(C)[C@H]3C(=O)C=C4[C@@H]5C[C@@](C)(C(=O)O)CC[C@]5(C)CC[C@@]4(C)[C@]3(C)CC[C@@H]12	inactive
Cc1noc(C)c1NC(=O)N(C)C[C@H]1OCCCC[C@H](C)Oc2ccc(NC(=O)NC3CCCCC3)cc2C(=O)N([C@@H](C)CO)C[C@@H]1C	inactive
C[C@@H]1CCCCO[C@H](CN(C)C(=O)Nc2ccc(C(F)(F)F)cc2)[C@@H](C)CN([C@H](C)CO)C(=O)c2cc(NS(=O)(=O)c3ccccc3)ccc2O1	inactive
C[C@@H]1CCCCO[C@@H](CN(C)C(=O)NC2CCCCC2)[C@@H](C)CN([C@H](C)CO)C(=O)c2cc(NC(=O)Nc3ccc(C(F)(F)F)cc3)ccc2O1	active
COc1ccc(S(=O)(=O)Nc2cccc3c2O[C@@H](CN(C)Cc2ccc(-c4ccccc4)cc2)[C@@H](C)CN([C@@H](C)CO)C3=O)cc1	inactive
C[C@@H]1CN([C@H](C)CO)C(=O)c2cc(NC(=O)Nc3ccc(C(F)(F)F)cc3)ccc2O[C@@H](C)CCCCO[C@@H]1CN(C)S(=O)(=O)c1cccs1	inactive

— the antibiotic and cytotoxicity screens of Wong et al. (2023)
